# Results reported in PubChem BioAssay AID1851 (National Center for Advancing Translational Sciences (NCATS), 2009).
# Out of some 16,000 compounds screened, about 5,800 (36%) were called active. Roughly 23% stayed inconclusive and do not appear here. The list shows a part of the results. More than one record can exist for a structure, and the calls need not agree. Unmarked numbers belong to inactive results. Calls follow the shape of the dose curve; as a rule, active = well fitted curve in the direction sought with a large enough effect; inconclusive = small, poorly fitted or top-dose-only effect, or effect the other way; inactive = no such curve, though single readings can be large or run the other way. Peptide text beside a SMILES is read from it. * marks the point of attachment. PhAc = O=C(Cc1ccccc1)*; OBn = c1ccc(CO*)cc1
# Molecular target: Cytochrome P450 2C19 (Homo sapiens) (UniProt P33261)
# Experiment: Cytochrome panel assay with activity outcomes
# Details: recombinant CYP, pro-luciferin dealkylation, luminescence, p450-cyp2c19; series mostly up to 57.1 µM
# % is scaled to controls: 0 for no effect and ±100 for the full control effect.
# Cytochrome P450 2C19 (Homo sapiens), sequence (P33261 whole entry, looked up): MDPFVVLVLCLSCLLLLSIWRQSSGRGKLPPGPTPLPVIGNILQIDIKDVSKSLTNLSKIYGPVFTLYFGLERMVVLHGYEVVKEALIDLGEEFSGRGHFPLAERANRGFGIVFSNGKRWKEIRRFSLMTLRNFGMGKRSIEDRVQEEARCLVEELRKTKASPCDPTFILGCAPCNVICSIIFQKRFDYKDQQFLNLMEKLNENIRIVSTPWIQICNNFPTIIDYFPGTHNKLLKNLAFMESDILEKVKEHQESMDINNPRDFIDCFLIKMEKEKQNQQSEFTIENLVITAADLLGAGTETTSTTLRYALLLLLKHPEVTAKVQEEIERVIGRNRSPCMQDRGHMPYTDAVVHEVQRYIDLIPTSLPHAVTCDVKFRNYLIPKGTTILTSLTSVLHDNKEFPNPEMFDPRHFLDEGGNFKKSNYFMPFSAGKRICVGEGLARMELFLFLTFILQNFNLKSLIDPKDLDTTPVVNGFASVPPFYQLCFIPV
SMILES,"activity, negative = inhibition",AC50
c1ccc2c(CSCCc3ccncc3)cccc2c1,–,0.0794 µM (active)
O=C(Oc1ccccc1)N1CCC[C@@]2(CCN(c3ccccn3)C2)C1,–,5.01 µM (active)
NCCCCNS(=O)(=O)c1cccc2c(Cl)cccc12,–,0.1 µM (active)
COc1cccc(/C=c2/s/c(=C(\C#N)C(=O)N3CCOCC3)n(-c3ccccc3)c2=O)c1,–,inactive
CSc1cccc(NC(=O)Nc2ccc(Cl)cc2)c1,–,2 µM (active)
O=[N+]([O-])C1=CC=C2C(=NC3(CCCCC3)N2O)C1=NC1CCCCC1,–,3.16 µM (active)
COc1cc2ccccc2cc1C(=O)Nc1ccc(S(=O)(=O)Nc2cc(C)on2)cc1,–,inactive
c1ccc2nc(-c3ccncc3)ccc2c1,–,3.55 µM (active)
CSc1ccc(CNc2ccc(Cl)cc2)cc1,–,0.02 µM (active)
Cc1cccc(-n2cccc2)c1C#N,–,17.8 µM (active)
Fc1ccc(NC(=S)NCCc2ccccc2)c(F)c1F,–,0.355 µM (active)
O=C(c1ccco1)N1CCC[C@@]2(CCN(C(c3ccccc3)c3ccccc3)C2)C1,–,inactive
CC(C)(C)C(=O)OCc1cn(-c2ccc(Cl)cc2)nn1,–,8.91 µM (active)
c1ccc(-c2nc(CSc3n[nH]c(-c4cccs4)n3)cs2)cc1,–,1.12 µM (active)
Cc1ccccc1NC(=O)C(C)c1cccc(C(=O)c2ccccc2)c1 (configuration not stated),–,1.26 µM (active)
CC(C)NNC(=O)c1ccncc1,–,inactive
COc1ccc(-n2c(=O)c(-c3ccc(Cl)cc3)nc3cncnc32)cc1,–,inactive
Cc1cc2c(c(=O)o1)[C@H](O)[C@H]1O[C@@H]1C2=O,-43.4% [at 11.4 µM],–
COc1ccc(-c2n[nH]c(C)c2-c2ccc(Cl)cc2)c(O)c1,–,2.51 µM (active)
COc1ccc(CNc2cc(-c3ccccc3CN(C)C)ncn2)c(OC)c1,–,inactive
Cc1ccc(S(=O)(=O)NCC2CCC(C(=O)O)CC2)cc1 (configuration not stated),–,inactive
COC(=O)c1cc(OC)c(OC)cc1NC(=O)CSc1ccc(C)cc1,–,1.78 µM (active)
CO[C@H]1COC(=O)[C@@H](C)COC(=O)[C@@H](Cc2ccccc2)NC(=O)C/C=C\[C@H]1C,10.6% [at 11.4 µM],–
Cc1nn(C(C)(C)C)c(OC(=O)c2ccco2)c1Sc1ccccc1,–,7.08 µM (active)
COc1ccc(C2Nc3ccccc3C(=O)N2Cc2ccco2)cc1COc1ccc([N+](=O)[O-])cc1 (configuration not stated),–,2.51 µM (active)

SMILES,"activity, negative = inhibition",AC50
C/C(=C(/CCO)SSC[C@@H]1CCCO1)N(C=O)Cc1cnc(C)nc1N,-29% [at 25.6 µM],–
O=C(c1ccccc1)[C@H](Nc1ccc2ccccc2c1)c1ccccc1,–,1 µM (active)
CC1(C)S[C@@H]2[C@H](NC(=O)[C@@H](N)c3ccccc3)C(=O)N2[C@H]1C(=O)O[C@H]1OC(=O)c2ccccc21,–,inactive
COc1ccc(NC(=O)N2CCCC3(CCN(C(=O)c4cccc(F)c4)CC3)C2)cc1,–,inactive
O=S(=O)(O)C1CCNCC1,–,inactive
CN(CCc1ccccn1)c1ccc2c(c1)Cc1ccccc1-2,–,0.794 µM (active)
COc1ccc2[nH]cc(CCNc3ncnc4ccc(-c5ccoc5)cc34)c2c1,–,7.94 µM (active)
O=C(CSC1CC(=O)N(CC(c2ccccc2)c2ccccc2)C1=O)Nc1ccc(Cl)cc1 (configuration not stated),–,1.58 µM (active)
COc1ccc(NC(=O)CCNS(=O)(=O)c2ccc3c(c2)c(=O)n(C)c(=O)n3C)cc1,–,inactive
CC(=O)c1ccc(NC(=O)C2(c3ccccc3)CCOCC2)cc1,–,14.1 µM (active)
c1ccc2c(-n3ccnc3)nc(-c3ccoc3)nc2c1,–,20 µM (active)
Cc1ccc(N=Nc2ccc(N)cc2C)c(S(N)(=O)=O)c1,1.27% [at 11.4 µM],–
CCC(=O)Nc1cc(-c2nn(C)c(=O)c3ccccc23)ccc1N1CCCCC1,–,15.8 µM (active)
COc1cc(-c2nnc(SC/C=C/c3ccccc3)n2N)cc(OC)c1OC,–,15.8 µM (active)
Cc1ccc(OCCCn2c(=O)sc3ccccc32)cc1,–,0.708 µM (active)
Cc1nc([N+](=O)[O-])c(N2CCN(C)CC2)n1Cc1ccccc1,–,inactive
O=C(NCc1cccnc1)C1COc2ccccc2O1 (configuration not stated),–,8.91 µM (active)
Cc1c(C)c2c(C)[nH]nc2oc1=O,–,17.8 µM (active)
CN(C)Cc1ccccc1-c1cc(N(C)Cc2ccco2)ncn1,–,inactive
COC(=O)c1nnn(Cc2ccccc2)c1N,–,inactive
Cc1noc(C)c1C(=O)N1CCC[C@@]2(CCN(c3ncccn3)C2)C1,–,inactive
Nc1cc(Cl)ccc1Oc1ccccc1,–,3.98 µM (active)
CCC(=O)N1CCN(C(=O)c2ccccc2)CC1,–,inactive
C[C@@H]1CCN=C(N)S1,–,inactive
NCCCCCc1nnc(SCc2ccccc2Cl)o1,–,4.47 µM (active)

SMILES,"activity, negative = inhibition",AC50
CC(C)=CCC/C(C)=C/CO/N=C1/C[C@@H](O)[C@@H](O)[C@@H]2[C@@H]3C(=O)N(C[C@@H]4CCCO4)C(=O)[C@H]3CC[C@H]12,-12% [at 11.4 µM],–
COc1ccc(C2=NC(C(F)(F)F)(C(F)(F)F)c3c(n(C)c(=O)n(C)c3=O)N2)cc1,–,inactive
N#CCCn1c(=O)c(-c2cccs2)nc2cnc(OCc3ccccc3)nc21,–,inactive
CCN1C(=O)CC(N2CCN(CC(=O)NC(C)C)CC2)C1=O (configuration not stated),–,inactive
COc1ccc(NC(=O)CC2C(=O)N(c3cccc(OC)c3)C(=O)N2C2CCCCC2)cc1 (configuration not stated),–,8.91 µM (active)
S=c1[nH]nc(CSCc2ccccc2Cl)n1-c1ccccc1,–,0.708 µM (active)
COc1ccc(CNc2ccnc(-c3cccnc3)n2)c(OC)c1,–,2 µM (active)
COc1cc(C(=O)Nc2nc3ccc4nc(C)sc4c3s2)cc(OC)c1OC,–,inactive
CC(=O)Nc1sc2c(c1CN1CCN(C)CC1)CCCC2,–,6.31 µM (active)
COc1cccc(C2=CC(c3ccccc3)n3nnnc3N2)c1 (configuration not stated),–,0.158 µM (active)
CC(C)NC(=O)N1CCCC2(CCN(C(=O)c3cc(C(F)(F)F)cc(C(F)(F)F)c3)CC2)C1,–,inactive
Cc1nc2cccc([N+](=O)[O-])c2n1CCCN(C)C,37.8% [at 11.4 µM],–
COc1ccc(-c2nn3cnnc3s2)cc1OC,–,8.91 µM (active)
O=C(CNC(=O)Cc1ccccc1)NCC(=O)OCc1ccccc1 (PhAc-Gly-Gly-OBn),–,inactive
N#Cc1cccc(NC(=O)N2CC[C@@]3(CCCN(C(=O)c4ccco4)C3)C2)c1,–,inactive
CCCN(CCC)S(=O)(=O)c1ccc(C(=O)O)cc1,15.8% [at 25.6 µM],–
C=C(C)COc1ccc2c(c1)CCC1C2CC[C@]2(C)C(=O)/C(=N/O)CC12 (some centres not stated),19.2% [at 11.4 µM],–
Clc1ccccc1-c1nc(NC2CCNCC2)c2ccccc2n1,–,inactive
COc1ccccc1C(=O)NC(=S)N1CCCc2ccccc21,–,2 µM (active)
C=Cc1c(C)c2cc3nc(cc4[nH]c(cc5nc(cc1[nH]2)C(C)=C5CCC(=O)O)c(CCC(=O)OC)c4C)[C@@]1(C)C3=CC=C(C(=O)OC)[C@H]1C(=O)OC (tested in a mixture with another compound),–,1.26 µM (active)
O=C(O)C[C@H](Cc1ccccc1Cl)C(=O)O,14.2% [at 11.4 µM],–
NCCNCC1CCNCC1,2.44% [at 11.4 µM],–
CO[C@H]1COC(=O)C/C=C\[C@H](C)[C@@H](NS(=O)(=O)c2ccc(C)cc2)COC(=O)CCC[C@@H]1C,-36% [at 11.4 µM],–
COCCn1c(=O)c(-c2cc(F)cc(F)c2)nc2cnc(N3CCNCC3)nc21,–,inactive
O=C(NC1CCCC1)c1cccnc1N1CCCCCC1,–,8.91 µM (active)

SMILES,"activity, negative = inhibition",AC50
CCC(c1nnnn1CC1CCCO1)N(CCN1CCOCC1)Cc1cc2cc(C)ccc2[nH]c1=O (configuration not stated),–,inactive
O=C(Oc1ccccc1[N+](=O)[O-])c1cccnc1,–,inactive
CC(=NC1CCCCC1)c1ccccc1O,3.59% [at 11.4 µM],–
O=C(Cc1ccccc1)NC(NCCc1ccccc1)C(Cl)(Cl)Cl (configuration not stated),–,0.794 µM (active)
CN(CCCNC(=O)C1CCC(=O)N1Cc1ccccc1Cl)c1ccccc1 (configuration not stated),–,10 µM (active)
Cc1ccc(NNS(=O)(=O)c2ccc(C)cc2)cc1,–,7.08 µM (active)
O=C(OCc1ccc(Cl)cc1Cl)c1cccnc1Cl,–,0.355 µM (active)
COc1ccc2[nH]cc(CCNc3ccnc(-c4ccccc4C(F)(F)F)n3)c2c1,–,25.1 µM (active)
CCOC(=O)N1CCN(c2nc(-c3cccs3)cc(C(F)(F)F)n2)CC1,–,3.98 µM (active)
CCOC(=O)C[n+]1c(C)sc2ccc(OC)cc21,–,5.01 µM (active)
Oc1cccc(-c2nc3c4c(ncn3n2)-c2ccccc2CC42CCCC2)c1,–,25.1 µM (active)
COCCn1nc2cc(C(=O)NCC34CC5CC(CC(C5)C3)C4)ccc2c1OC,–,inactive
COc1ccc(CNc2nc(-c3c(C)noc3C)nc3ccccc23)c(OC)c1,–,3.16 µM (active)
NS(=O)(=O)c1ccc(N=Nc2ccc(O)c(C(=O)O)c2)cc1,5.09% [at 11.4 µM],–
CCNc1ncc2nc(-c3ccc(F)cc3)c(=O)n(-c3ccc(OC)cc3)c2n1,–,inactive
COCCNc1cc(-c2ccccc2C)ncn1,–,15.8 µM (active)
COC(=O)[C@@]1(Cc2ccc(F)cc2)[C@H]2c3cc(C(=O)N4CCCC4)n(Cc4ccc(S(C)(=O)=O)cc4)c3C[C@H]2CN1C(=O)c1ccccc1,–,inactive
COc1ccc(NC(=O)c2cc3n(n2)C(C(F)(F)F)CC(c2ccc4c(c2)OCO4)N3)cc1OC (configuration not stated),–,inactive
COc1ccc2sc3ccccc3c(=O)c2c1OC,–,25.1 µM (active)
S=C1N[C@H](c2ccccc2)N[C@H](c2ccccc2)S1,–,3.98 µM (active)
CCCNC(=O)N1CCC(C(=O)c2ccc(F)cc2)CC1,–,17.8 µM (active)
CC#C[C@]1(O)CC[C@H]2[C@@H]3CCC4=CC(=O)CCC4=C3[C@H](c3ccc(N(C)C)cc3)C[C@@]21C,–,7.94 µM (active)
